# Source: PMC7826789 (International Journal of Molecular Sciences, 2021)
# Assays:
# [1] = system: MAP2K4
# [2] = system: MAP3K11
# [3] = system: MAP3K19
# [4] = system: MAP3K2
# [5] = system: MAP3K5
# [6] = system: MAP4K2
# [7] = system: MAP4K4
# [8] = system: MAPK11
smiles,measurement,setting,value
Nc1nccc(-c2c(-c3ccc(F)cc3)ncn2CCCN2CCOCC2)n1 [SB-216385],Kinases covered,[1],MAP2K4
CN(C)C/C=C/C(=O)Nc1ccc(C(=O)Nc2cccc(Nc3ncc(Cl)c(-c4c[nH]c5ccccc45)n3)c2)cc1 [THZ1],Kinases covered,[2],MAP3K11
CCn1c(-c2nonc2N)nc2ccccc21 [SB-693162],Kinases covered,[3],MAP3K19
Cc1cccc(CC(=O)N2CCc3c2ccc(-c2cn(C)c4ncnc(N)c24)c3F)n1 [GSK2656157],Kinases covered,[4],MAP3K2
CC(C)(C)c1ccc(C(=O)Nc2cn3cc(-c4cccnc4)ccc3n2)cc1 [TPKI-58],Kinases covered,[5],MAP3K5
Cc1cc(-c2ccc3c(c2)CC[C@@H](N[C@@H](C)c2ccccc2)C3)cnc1N [GW412617],Kinases covered,[6],MAP4K2
Cl.O=C1Nc2ccc(-c3cccnc3)cc2C1=Cc1cc(Br)c(O)c(Br)c1 [GW429374A],Kinases covered,[7],MAP4K4
COCCNC(=O)c1ccc(-c2cc(C(=O)NC3CC3)cc(F)c2C)cc1 [GW868318],Kinases covered,[8],MAPK11
Cc1ccc(C(=O)NCC(N)=O)cc1-n1c(C)cc(OCc2ccc(F)cc2F)c(Br)c1=O [PFE-PKIS 1],Kinases covered,[8],MAPK11
